Where a chain is given by its changes, count along the chain named. Whole data set: some 16,000 sequences, median “ka relative to ugcaugu” near 0.096, cut for the highest 2% near 0.35. This excerpt belongs to a sample that is enriched for the highest values.
B1: CAUACAC (DNA:RNA)
RNA: GGGAGACCGGAAUUCAGAUUGUCCCAUACACUUAAAUCCCGUCGUAGCCACCA
DNA 1: CAATCTGAATTCCGGTCTCCC
DNA 2: TGGTGGCTACGACGGGATT
B2: GUCUAGC (DNA:RNA)
RNA: B1 RNA with C25G, A26U, U27C, A28U, C29A, A30G
DNA 1: CAATCTGAATTCCGGTCTCCC
DNA 2: TGGTGGCTACGACGGGATT
B3: UUCCCGC (DNA:RNA)
RNA: B1 RNA with C25U, A26U, U27C, A28C, A30G
DNA 1: CAATCTGAATTCCGGTCTCCC
DNA 2: TGGTGGCTACGACGGGATT
B4: CCCGCGA (DNA:RNA)
RNA: B1 RNA with A26C, U27C, A28G, A30G, C31A
DNA 1: CAATCTGAATTCCGGTCTCCC
DNA 2: TGGTGGCTACGACGGGATT
B5: CAUUCUU (DNA:RNA)
RNA: B1 RNA with A28U, A30U, C31U
DNA 1: CAATCTGAATTCCGGTCTCCC
DNA 2: TGGTGGCTACGACGGGATT
B6: AAAGCCC (DNA:RNA)
RNA: B1 RNA with C25A, U27A, A28G, A30C
DNA 1: CAATCTGAATTCCGGTCTCCC
DNA 2: TGGTGGCTACGACGGGATT
B7: ACGCAGA (DNA:RNA)
RNA: GGGAGACCGGAAUUCAGAUUGUCCACGCAGAUUAAAUCCCGUCGUAGCCACCA
DNA 1: CAATCTGAATTCCGGTCTCCC
DNA 2: TGGTGGCTACGACGGGATT
B8: ACGCGUC (DNA:RNA)
RNA: B7 RNA with A29G, G30U, A31C
DNA 1: CAATCTGAATTCCGGTCTCCC
DNA 2: TGGTGGCTACGACGGGATT
B9: ACGCAUG (DNA:RNA)
RNA: B7 RNA with G30U, A31G
DNA 1: CAATCTGAATTCCGGTCTCCC
DNA 2: TGGTGGCTACGACGGGATT
B10: ACGCAUC (DNA:RNA)
RNA: B7 RNA with G30U, A31C
DNA 1: CAATCTGAATTCCGGTCTCCC
DNA 2: TGGTGGCTACGACGGGATT
B11: ACGCGCA (DNA:RNA)
RNA: B7 RNA with A29G, G30C
DNA 1: CAATCTGAATTCCGGTCTCCC
DNA 2: TGGTGGCTACGACGGGATT
B12: ACGCAUA (DNA:RNA)
RNA: B7 RNA with G30U
DNA 1: CAATCTGAATTCCGGTCTCCC
DNA 2: TGGTGGCTACGACGGGATT
B13: UCAUUGC (DNA:RNA)
RNA: B7 RNA with A25U, G27A, C28U, A29U, A31C
DNA 1: CAATCTGAATTCCGGTCTCCC
DNA 2: TGGTGGCTACGACGGGATT
B14: GAUAGUG (DNA:RNA)
RNA: B1 RNA with C25G, C29G, A30U, C31G
DNA 1: CAATCTGAATTCCGGTCTCCC
DNA 2: TGGTGGCTACGACGGGATT
B15: CGAUAGA (DNA:RNA)
RNA: B7 RNA with A25C, C26G, G27A, C28U
DNA 1: CAATCTGAATTCCGGTCTCCC
DNA 2: TGGTGGCTACGACGGGATT
B16: UGGUAGC (DNA:RNA)
RNA: B7 RNA with A25U, C26G, C28U, A31C
DNA 1: CAATCTGAATTCCGGTCTCCC
DNA 2: TGGTGGCTACGACGGGATT
B17: UGGUAGA (DNA:RNA)
RNA: B7 RNA with A25U, C26G, C28U
DNA 1: CAATCTGAATTCCGGTCTCCC
DNA 2: TGGTGGCTACGACGGGATT
B18: UGGUAAA (DNA:RNA)
RNA: B7 RNA with A25U, C26G, C28U, G30A
DNA 1: CAATCTGAATTCCGGTCTCCC
DNA 2: TGGTGGCTACGACGGGATT
B19: UGGUAUC (DNA:RNA)
RNA: B7 RNA with A25U, C26G, C28U, G30U, A31C
DNA 1: CAATCTGAATTCCGGTCTCCC
DNA 2: TGGTGGCTACGACGGGATT
B20: UGGUAUA (DNA:RNA)
RNA: B7 RNA with A25U, C26G, C28U, G30U
DNA 1: CAATCTGAATTCCGGTCTCCC
DNA 2: TGGTGGCTACGACGGGATT
B21: UGGUAUG (DNA:RNA)
RNA: B7 RNA with A25U, C26G, C28U, G30U, A31G
DNA 1: CAATCTGAATTCCGGTCTCCC
DNA 2: TGGTGGCTACGACGGGATT
B22: ACUUGAG (DNA:RNA)
RNA: B7 RNA with G27U, C28U, A29G, G30A, A31G
DNA 1: CAATCTGAATTCCGGTCTCCC
DNA 2: TGGTGGCTACGACGGGATT
B23: AGGGUAC (DNA:RNA)
RNA: B7 RNA with C26G, C28G, A29U, G30A, A31C
DNA 1: CAATCTGAATTCCGGTCTCCC
DNA 2: TGGTGGCTACGACGGGATT
B24: UUAACCU (DNA:RNA)
RNA: B1 RNA with C25U, A26U, U27A, A30C, C31U
DNA 1: CAATCTGAATTCCGGTCTCCC
DNA 2: TGGTGGCTACGACGGGATT
B25: UCCAUCA (DNA:RNA)
RNA: B7 RNA with A25U, G27C, C28A, A29U, G30C
DNA 1: CAATCTGAATTCCGGTCTCCC
DNA 2: TGGTGGCTACGACGGGATT
B26: GGCAGCU (DNA:RNA)
RNA: B1 RNA with C25G, A26G, U27C, C29G, A30C, C31U
DNA 1: CAATCTGAATTCCGGTCTCCC
DNA 2: TGGTGGCTACGACGGGATT
B27: GUCGAGC (DNA:RNA)
RNA: B7 RNA with A25G, C26U, G27C, C28G, A31C
DNA 1: CAATCTGAATTCCGGTCTCCC
DNA 2: TGGTGGCTACGACGGGATT
B28: GUCAUGG (DNA:RNA)
RNA: B7 RNA with A25G, C26U, G27C, C28A, A29U, A31G
DNA 1: CAATCTGAATTCCGGTCTCCC
DNA 2: TGGTGGCTACGACGGGATT
B29: GCAUAGC (DNA:RNA)
RNA: B7 RNA with A25G, G27A, C28U, A31C
DNA 1: CAATCTGAATTCCGGTCTCCC
DNA 2: TGGTGGCTACGACGGGATT
B30: GCAUUGG (DNA:RNA)
RNA: B7 RNA with A25G, G27A, C28U, A29U, A31G
DNA 1: CAATCTGAATTCCGGTCTCCC
DNA 2: TGGTGGCTACGACGGGATT
B31: GCAUGGG (DNA:RNA)
RNA: B7 RNA with A25G, G27A, C28U, A29G, A31G
DNA 1: CAATCTGAATTCCGGTCTCCC
DNA 2: TGGTGGCTACGACGGGATT
B32: GCCAUGG (DNA:RNA)
RNA: B7 RNA with A25G, G27C, C28A, A29U, A31G
DNA 1: CAATCTGAATTCCGGTCTCCC
DNA 2: TGGTGGCTACGACGGGATT
B33: GCAUGGU (DNA:RNA)
RNA: B7 RNA with A25G, G27A, C28U, A29G, A31U
DNA 1: CAATCTGAATTCCGGTCTCCC
DNA 2: TGGTGGCTACGACGGGATT
B34: CGCAUGG (DNA:RNA)
RNA: B1 RNA with A26G, U27C, C29U, A30G, C31G
DNA 1: CAATCTGAATTCCGGTCTCCC
DNA 2: TGGTGGCTACGACGGGATT
B35: CCAUGGU (DNA:RNA)
RNA: B7 RNA with A25C, G27A, C28U, A29G, A31U
DNA 1: CAATCTGAATTCCGGTCTCCC
DNA 2: TGGTGGCTACGACGGGATT
B36: GCAAUGG (DNA:RNA)
RNA: B7 RNA with A25G, G27A, C28A, A29U, A31G
DNA 1: CAATCTGAATTCCGGTCTCCC
DNA 2: TGGTGGCTACGACGGGATT
B37: GGCAUGG (DNA:RNA)
RNA: B7 RNA with A25G, C26G, G27C, C28A, A29U, A31G
DNA 1: CAATCTGAATTCCGGTCTCCC
DNA 2: TGGTGGCTACGACGGGATT
B38: GCAUGGA (DNA:RNA)
RNA: B7 RNA with A25G, G27A, C28U, A29G
DNA 1: CAATCTGAATTCCGGTCTCCC
DNA 2: TGGTGGCTACGACGGGATT
B39: GCAUGGC (DNA:RNA)
RNA: B7 RNA with A25G, G27A, C28U, A29G, A31C
DNA 1: CAATCTGAATTCCGGTCTCCC
DNA 2: TGGTGGCTACGACGGGATT

biological target: T1, RBFOX1 RRM RbFoxmut (Fox-RRM*) (Homo sapiens, UniProt Q9NWB1 109-208, R118D;E147R;N151S;E152T); experiment: EMSA; HiTS-Eq, 1 nM pool, 10 min; buffer printed only for the single-RNA assays: 10 mM Tris pH 7.5, 150 mM NaCl, 3.4 mM EDTA, 0.001% NP-40, 30 C; settings: tags: His6 N-terminal (pET28a); label: 5' 32P
T1 sequence: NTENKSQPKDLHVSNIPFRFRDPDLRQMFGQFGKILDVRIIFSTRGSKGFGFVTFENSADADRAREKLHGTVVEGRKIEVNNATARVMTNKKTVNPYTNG
Summary of the method: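 Purified wild-type or mutant RbFox RRM at increasing concentrations was equilibrated with 1 nM of 5′-radiolabelled RNA carrying 7 randomized nucleotides for 10 min in 50 µL. Unbound RNA was separated by 8% native PAGE and sequenced. Relative association constants came from read-count changes of each RNA species compared with the control reaction, normalised to the cognate motif.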

Binder	binding signal
B1	0.0927 KA relative to UGCAUGU
B2	0.0934 KA relative to UGCAUGU
B3	0.0732 KA relative to UGCAUGU
B4	0.0823 KA relative to UGCAUGU
B5	0.101 KA relative to UGCAUGU
B6	0.066 KA relative to UGCAUGU
B7	0.106 KA relative to UGCAUGU
B8	0.0969 KA relative to UGCAUGU
B9	0.844 KA relative to UGCAUGU
B10	0.355 KA relative to UGCAUGU
B11	0.15 KA relative to UGCAUGU
B12	0.152 KA relative to UGCAUGU
B13	0.12 KA relative to UGCAUGU
B14	0.126 KA relative to UGCAUGU
B15	0.101 KA relative to UGCAUGU
B16	0.102 KA relative to UGCAUGU
B17	0.128 KA relative to UGCAUGU
B18	0.0843 KA relative to UGCAUGU
B19	0.356 KA relative to UGCAUGU
B20	0.157 KA relative to UGCAUGU

Binder	binding signal
B21	1.27 KA relative to UGCAUGU
B22	0.13 KA relative to UGCAUGU
B23	0.106 KA relative to UGCAUGU
B24	0.0822 KA relative to UGCAUGU
B25	0.0673 KA relative to UGCAUGU
B26	0.0642 KA relative to UGCAUGU
B27	0.0952 KA relative to UGCAUGU
B28	0.154 KA relative to UGCAUGU
B29	0.126 KA relative to UGCAUGU
B30	0.179 KA relative to UGCAUGU
B31	0.322 KA relative to UGCAUGU
B32	0.12 KA relative to UGCAUGU
B33	0.753 KA relative to UGCAUGU
B34	0.804 KA relative to UGCAUGU
B35	0.125 KA relative to UGCAUGU
B36	0.0714 KA relative to UGCAUGU
B37	0.524 KA relative to UGCAUGU
B38	0.23 KA relative to UGCAUGU
B39	0.497 KA relative to UGCAUGU
